The results in this text go back to PubChem BioAssay (NCI).

The nature of assay [1]: NCI Yeast Anticancer Drug Screen. Data for the rad50 strain (AID 155).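 Further: 0% = growth of vehicle-only cultures of the same strain.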 The settings on record: S. cerevisiae rad50 strain growth inhibition; at 50.0 µM; stronger effect = higher value. In short, it runs like this: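 Cells are treated with compound, grown, and their growth is then scored against vehicle-only cultures of the same repair-deficient yeast strain.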
Assay [2] is described as follows: NCI Yeast Anticancer Drug Screen. Data for the mec2-1 strain (AID 157). Conditions: S. cerevisiae mec2-1 strain, at 50.0 µM, stronger effect = higher value. In short, it runs like this:
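mec2-1 yeast strain, carrying an alteration in DNA damage repair or cell cycle control, was exposed to compounds; growth inhibition was measured relative to vehicle-treated controls.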

Assay [3] in a line: NCI Yeast Anticancer Drug Screen. Data for the sgs1 mgt1 strain (AID 161).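 Further: 0% = growth of cultures given vehicle only.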 Conditions: S. cerevisiae sgs1 mgt1 strain, at 50.0 µM, stronger effect = higher value. In short, it runs like this: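 This yeast growth screen uses a strain with defined DNA-repair lesions; compound-treated growth is compared with vehicle-treated growth.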
A short description of assay [4]: NCI Yeast Anticancer Drug Screen. Data for the cln2 rad14 strain (AID 165).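 Further: 0% = growth equal to vehicle treated cultures.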 The settings on record: S. cerevisiae cln2 rad14 strain, at 50.0 µM, stronger effect = higher value. In short, it runs like this: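 Yeast carrying cln2 and rad14 alterations (cell cycle control and DNA damage repair) were exposed to compounds. Growth inhibition was measured against vehicle-treated controls.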

Assay [5] in a line: NCI Yeast Anticancer Drug Screen. Data for the bub3 strain (AID 167). The settings on record: S. cerevisiae bub3 mutant strain, at 50.0 µM, stronger effect = higher value. In short, it runs like this:
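Part of a panel of yeast mutants defective in DNA damage repair or cell cycle regulation. Each strain is grown with compound, and inhibition is calculated relative to solvent-treated cultures.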

The nature of assay [6]: NCI Yeast Anticancer Drug Screen. Data for the mlh1 rad18 strain (AID 175). The settings on record: S. cerevisiae mlh1 rad18 strain growth inhibition; at 50.0 µM; stronger effect = higher value. In short, it runs like this: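 Growth inhibition of the yeast strain was measured after compound exposure and expressed relative to vehicle-treated controls. The strain carries defined defects in DNA damage repair.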

About 79,000 compounds went through this panel and 15% of them were active in at least one assay; those are over-represented in the sample as a whole. Values without a mark were called inactive. Calls of active or inactive are those of the source. No stated cut-off is given here; in the data, active means growth inhibition above about 70%; inactive means the rest.

Regarding `COc1nc2ccccc2s1`, the growth inhibition is 18.6% in assay [1]; -15.2% in assay [2]; 13.1% in assay [3]; 10.9% in assay [4]; 1.5% in assay [5]; 22.4% in assay [6].
Regarding `Cc1ccc(NCN2C(=O)c3ccccc3C2=O)c(C)n1`, the growth inhibition was 4.7% in assay [1]; -28.4% in assay [2]; 8.05% in assay [3]; 11.3% in assay [4]; 7% in assay [5]; -0.65% in assay [6].
With `Cc1cccc(-[n+]2noc(N)n2)c1`, the growth inhibition in assay [1] is 29.1%; in assay [2], 22.2%; in assay [3] it was 2.25%; in assay [4], -3.35%; in assay [5], 1.95%; in assay [6] it was 40.6%.
On to `ClCC(Cl)[C@@H]1CC2C=CC1C2` (stereo partly specified), for which the growth inhibition in assay [1] is 2.85%; in assay [2], -3.65%; in assay [3], 10.3%; in assay [4], 15.6%; in assay [5], 11.2%; in assay [6], -6.1%.
Regarding `CCC12OC(COc3ccccc3)CN1CCN2c1ccccc1` (stereo unspecified), the growth inhibition in assay [1] was -12.2%; in assay [2], -6.15%; in assay [3], -10.7%; in assay [4], 3.15%; in assay [5], -15.1%; in assay [6] it was -11.5%.
`Cc1ccc(O)c(N)c1`: the growth inhibition in assay [1] is 2.1%; in assay [2], -12.5%; in assay [3], -20.3%; in assay [4], 2.35%; in assay [5], -9.6%; in assay [6], 0.95%.
As to `CCCCCCCCCc1ccc(OC(C)=O)cc1`, the growth inhibition is 99.3% (active) in assay [1]; 97.2% (active) in assay [2]; 42.2% in assay [3]; 98% (active) in assay [4]; 94.2% (active) in assay [5]; 98.4% (active) in assay [6].
As for `CC(=O)Nc1ccc(O)c(C)c1`, the growth inhibition in assay [1] was 10.8%; in assay [2] it was 3.35%; in assay [3], -25.8%; in assay [4], -21.8%; in assay [5], -14.8%; in assay [6], -1.1%.
As for `NNc1ncnc2c1ncn2C1OC(CO)C(O)C1O` (stereo unspecified), the growth inhibition in assay [1] is -9.85%; in assay [2], -12.8%; in assay [3], 0.15%; in assay [4], -21.9%; in assay [5] it was 1.45%; in assay [6], -15.2%.
Consider `Nc1ccc2c(c1)Cc1cc(N)c(N)cc1-2`, for which the growth inhibition in assay [1] is 10.8%; in assay [2], -7.75%; in assay [3], 10.9%; in assay [4], -18.7%; in assay [5] it was -3.8%; in assay [6] it was 5.8%.
Consider `Clc1ccc(C(SCc2ccccc2)SCc2ccccc2)cc1`, for which the growth inhibition in assay [1] was -41.4%; in assay [2], -46.8%; in assay [3], -15.6%; in assay [4] it was -17.6%; in assay [5], -10%; in assay [6] it was -20.1%.
On to `CCCCc1ccc2nc(NC(=O)OC)[nH]c2c1`, for which the growth inhibition in assay [1] was -4.25%; in assay [2], 21.5%; in assay [3], 13.6%; in assay [4] it was 28.8%; in assay [5], 21.5%; in assay [6], 11.1%.
`CN1CCN(C(=S)S)CC1`: the growth inhibition in assay [1] is 0.3%; in assay [2], -2.5%; in assay [3], 4.75%; in assay [4], 2.15%; in assay [5], 3.5%; in assay [6], 5.15%.
Turning to `CCCc1cccc(CCC)c1NC(=O)Nc1cc(Cl)cc(Cl)c1`, the growth inhibition in assay [1] was 37.5%; in assay [2] it was 19.9%; in assay [3], 47.5%; in assay [4], 37%; in assay [5], 44%; in assay [6], 23.6%.
On to `CC(=O)/C(C)=N\OC(=O)Nc1ccccc1`, for which the growth inhibition in assay [1] is 1.2%; in assay [2], -8.2%; in assay [3] it was -2.65%; in assay [4] it was -7%; in assay [5], 9.4%; in assay [6], -9.95%.
Regarding `CCOC(=O)c1c(C)[nH]c(C)c1C=O`, the growth inhibition in assay [1] is 16.6%; in assay [2], -0.05%; in assay [3], 3.15%; in assay [4], -1.15%; in assay [5], 52.5%; in assay [6] it was 3.9%.
Turning to `CC(c1ccccc1)N(C)C` (stereo unspecified), the growth inhibition in assay [1] is 12.7%; in assay [2], -1.8%; in assay [3], 0.4%; in assay [4], 7.6%; in assay [5], 5.9%; in assay [6], 1.6%.
In the case of `CN1CCCN(C(c2ccccc2)c2ccc(Br)cc2)CC1` (stereo unspecified), the growth inhibition in assay [1] is 40%; in assay [2], 1.95%; in assay [3], 19.8%; in assay [4], 24.1%; in assay [5], 30.9%; in assay [6], 46%.
Take `C=COC(=O)C(C)(C)C`: the growth inhibition is 8.3% in assay [1]; -13.8% in assay [2]; 14.9% in assay [3]; 21.4% in assay [4]; -0.45% in assay [5]; 31.5% in assay [6].
For the compound `Cc1[nH]n(-c2ccccc2)c(=O)c1C=NC(=S)C(N)=S`, the growth inhibition in assay [1] is -24.4%; in assay [2] it was -22.9%; in assay [3], -20.4%; in assay [4], -19.1%; in assay [5], -54.4%; in assay [6] it was -20.5%.
Consider `COc1ccc(/C=N/NC(=O)COCC(=O)N/N=C/c2ccc(OC)cc2)cc1`, for which the growth inhibition in assay [1] was -34.6%; in assay [2], -47.7%; in assay [3] it was -15.4%; in assay [4], 2.5%; in assay [5] it was -33%; in assay [6], -25.6%.
